Screening data from PubChem BioAssay.
KB-3-1 cytotox: kills parental KB-3-1 adenocarcinoma cells; KB-3-1 viability, CellTiter-Glo ATP luminescence, 72 h; Potency, µM (titrated, usually from 46.1 µM), actives largely listed as cytotoxic; 400,000 compounds, 1.4% hits; AID 1347075; further: on the % scale 0 is the no-effect control and ±100 the full control effect; nearly all actives have a fitted effect of over 60% in size
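Here the drug-naive KB-3-1 line serves as comparator for MDR sub-line selectivity; cells received compound titrations, 72 h at 37 °C, then CellTiter-Glo readout.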
MCF10A rerep: induces DNA re-replication in MCF 10a normal breast cells; MCF 10A DNA re-replication, Hoechst nuclear intensity, 48 h; AID 624296; 350,000 compounds, 2.9% hits; Potency, µM (highest dose often 46.1 µM), for the others: at the top dose activity, positive = re-replication, actives largely listed as activators; further: % of control where 0% means no effect; nearly all actives have a fitted effect of over 50% in size
KB-V1 cytotox: kills drug-selected multidrug resistant KB-V1 cells; KB-V1 MDR cells viability, CellTiter-Glo, 72 h; Potency, µM (highest dose often 46.1 µM), hits mostly cytotoxic; 400,000 compounds, 3.4% hits; AID 1347076; further: on the % scale 0 is the no-effect control and ±100 the full control effect; nearly all actives have a fitted effect of over 60% in size
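Following 72 h at 37 degrees C with compound, KB-V1 cell viability was read by CellTiter-Glo luminescence, medium being phenol-red-free DMEM plus 10% FBS; concentration-response parameters came from normalized, curve-fitted qHTS data.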
HT1080-NT tox: kills 2HG-producing HT-1080-NT fibrosarcoma cells. HT-1080-NT fibrosarcoma viability, CellTiter-Glo ATP luminescence, 48 h. Potency, µM (highest dose often 46.1 µM), inactives show at the top dose activity, negative = less viability, most hits filed as cytotoxic. 360,000 compounds, 1.6% hits. AID 686970;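 further: NT is the 2HG producing partner of a matched IDH1 knockdown line; 0% = DMSO-treated cells and -100% = media-only wells without cells; nearly all actives have a fitted effect of over 55% in size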
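750 cells/well, RPMI + 5% FBS; 2 h settle, compound pin-transfer, 48 h at 37 degrees C. CellTiter-Glo 10 min RT, luminescence. Normalized to DMSO and media-only wells.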
HT1080 IDH1KD tx: HT-1080 IDH1 knockdown cell toxicity (counter line) | HT-1080 IDH1 knockdown viability, ATP luminescence, 48 h | Potency, µM (highest dose often 46.1 µM), without a hit: at the highest dose activity, negative = toxicity, usual class: cytotoxic | 360,000 compounds, 2% hits | AID 686971;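 further: 0% = DMSO wells and -100% = cell-free medium wells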
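CellTiter-Glo luminescence after 48 h compound exposure at 37 degrees C of IDH1-knockdown HT-1080 cells in 5% FBS RPMI. %Activity scaled between DMSO wells and cell-free media wells, with curves fitted and assigned curve classes.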
SW480 rereplic: induces DNA re-replication in SW480 colon adenocarcinoma cells; Potency, µM (top dose mostly 46.1 µM), for inactives: at the top dose re-replication activation, actives largely listed as activators; 340,000 compounds, 1.8% hits; AID 624297; SW480 DNA re-replication, Hoechst DNA content imaging, 48 h; further: % of control where 0% means no effect; nearly all actives have a fitted effect of over 55% in size
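Hoechst fluorescence of nuclei (405 nm excitation, 500-530 nm emission) measured by plate-scanning imager after 48 hr compound exposure at 37 C; re-replication scored as increased number of nuclei with elevated intensity.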
Starred values were filed as active, the others as inactive; ! = not confirmed by another sample; [ ] = remark or other dose. The list is not random: actives were taken first. Their share in the collection is about 8%. The call rests on the fitted dose curve; in most records, active means well fitted curve in the direction sought with a large enough effect; inconclusive means small, poorly fitted or top-dose-only effect, or another doubt; inactive means no such curve, though single readings can be large; an effect the other way counts as inactive or inconclusive. Potency means the concentration at half of the fitted maximal effect.

What do the screens show for `CN1CCN(c2ncnc3c2[nH]c2ccc(F)cc23)CC1`?
KB-3-1 cytotox: inactive; MCF10A rerep: -2%; KB-V1 cytotox: inactive; HT1080-NT tox: 0%; HT1080 IDH1KD tx: -23%; SW480 rereplic: 3%

How did Cn1c(=O)c2c(nc(-c3ccccc3)n2C)n(Cc2ccccc2)c1=O do in these assays?
KB-3-1 cytotox: inactive; MCF10A rerep: 5%; KB-V1 cytotox: 15µM*; HT1080-NT tox: 18%; HT1080 IDH1KD tx: 20%; SW480 rereplic: -3%

What do the screens show for `Cn1c(=O)oc2cc(S(=O)(=O)N3CCCC(C(=O)N4CCN(c5cccc(Cl)c5)CC4)C3)ccc21` (stereo unspecified)?
KB-3-1 cytotox: 21µM*; KB-V1 cytotox: inactive

How did CCOc1cc(NC(=S)NCCCOC)c(OCC)cc1NC(=O)c1cccs1 do in these assays?
KB-3-1 cytotox: inactive; MCF10A rerep: -1%; KB-V1 cytotox: inactive; HT1080-NT tox: -3%; HT1080 IDH1KD tx: -14%; SW480 rereplic: -4%

How did CCOC(=O)CN1C(=O)C(Sc2n[nH]c(-c3ccc(C)cc3)n2)CCc2ccccc21 (stereo unspecified) do in these assays?
KB-3-1 cytotox: inactive; MCF10A rerep: 0%; KB-V1 cytotox: inactive; HT1080-NT tox: inconclusive; HT1080 IDH1KD tx: inconclusive; SW480 rereplic: 0%

Results for O=C(Nc1ccc(Cn2cccn2)cc1)c1ccc(COc2ccc(Br)cc2)cc1 ?
KB-3-1 cytotox: inactive; MCF10A rerep: 3%; KB-V1 cytotox: inactive; HT1080-NT tox: 4%; HT1080 IDH1KD tx: -1%; SW480 rereplic: -2%[9.22 µM]

Results for Oc1c(Br)cc(Br)c2cccnc12 ?
KB-3-1 cytotox: inactive; MCF10A rerep: inconclusive; KB-V1 cytotox: inconclusive; HT1080-NT tox: 16µM*; HT1080 IDH1KD tx: inconclusive; SW480 rereplic: inconclusive

Results for COc1ccc(NC(=O)CSc2nncn2C)c([N+](=O)[O-])c1 ?
KB-3-1 cytotox: inactive; MCF10A rerep: -24%; KB-V1 cytotox: inactive; HT1080-NT tox: 13%; HT1080 IDH1KD tx: 2%; SW480 rereplic: -3%

What do the screens show for `Cc1cc2c(cc1C)N[C@]1(C[C@H]3CCCC(=O)N4CC[C@@H](C1)[C@@H]34)C(=NC(C)(C)CC(C)(C)C)N2`?
KB-3-1 cytotox: inconclusive; MCF10A rerep: 37%; KB-V1 cytotox: 21µM*!; HT1080-NT tox: -15%; HT1080 IDH1KD tx: -11%; SW480 rereplic: inconclusive

How did O=C(CCN1CCC(c2ccccc2)C1)c1ccccc1 (stereo unspecified) do in these assays?
KB-3-1 cytotox: inactive; MCF10A rerep: inconclusive; KB-V1 cytotox: inactive; HT1080-NT tox: 12%; HT1080 IDH1KD tx: inconclusive; SW480 rereplic: inconclusive

Results for CCOCCCN(CCC#N)S(=O)(=O)c1ccc(S(=O)(=O)N2CCCC2)cc1 ?
KB-3-1 cytotox: inactive; MCF10A rerep: 5%; KB-V1 cytotox: 26µM*; HT1080-NT tox: 1%; HT1080 IDH1KD tx: 4%; SW480 rereplic: 1%

How did Cc1nn(-c2ccccc2)c(N)c1N=Nc1ccc2ccccc2c1 do in these assays?
KB-3-1 cytotox: inconclusive; MCF10A rerep: 15%; KB-V1 cytotox: inactive; HT1080-NT tox: -9%; HT1080 IDH1KD tx: -9%; SW480 rereplic: 12%

What do the screens show for `Cc1cc2cc3c(=O)[nH]c(=O)nc-3n(CC(O)C(O)C(O)CO)c2cc1C` (stereo unspecified)?
KB-3-1 cytotox: inactive; MCF10A rerep: inconclusive; KB-V1 cytotox: inactive; HT1080-NT tox: -5%; HT1080 IDH1KD tx: -29%; SW480 rereplic: 21µM*

How did CC(=O)Nc1ccc(OCC(O)CN2CCN(c3cccc(Cl)c3)CC2)cc1 (stereo unspecified) do in these assays?
KB-3-1 cytotox: inactive; MCF10A rerep: 25%; KB-V1 cytotox: 16µM*; HT1080-NT tox: 0%; HT1080 IDH1KD tx: -4%; SW480 rereplic: -3%

What do the screens show for `CC(C)CNC(=O)COC(=O)c1ccc(Cl)c(S(=O)(=O)N2CCc3ccccc32)c1`?
KB-3-1 cytotox: inactive; MCF10A rerep: 17%; KB-V1 cytotox: inactive; HT1080-NT tox: 6%; HT1080 IDH1KD tx: -9%; SW480 rereplic: -13%
